Assay results taken from PubChem BioAssay (NCI).
Compounds without any hit were thinned out: in the full panel of roughly 83,000, 20% have a hit.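 Assay: single dose, 48 h. Readout: percent growth (0 = no net growth; negative = cell death). Active: <10.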 The source made the active and inactive calls.

Assays:
Assay in all cases: NCI-60 one-dose screen, 48 h (100 = growth as untreated, 0 = no growth, -100 = all killed)
Settings in all cases: 10 µM unless noted
DU-145 prostate = test system: DU-145 prostate
MALME-3M melanoma = test system: MALME-3M melanoma
MDA-MB-231 breast = test system: MDA-MB-231 breast
RXF 393 renal = test system: RXF 393 renal
SF-268 CNS = test system: SF-268 CNS
SF-295 CNS = test system: SF-295 CNS
SF-539 CNS = test system: SF-539 CNS
UACC-257 melanoma = test system: UACC-257 melanoma
M14 melanoma = test system: M14 melanoma

Measured: growth

COc1ccc(C(=O)/C=C/c2ccccc2Br)cc1S(N)(=O)=O
inactive: MALME-3M melanoma 62.3% | SF-268 CNS 14.2% | UACC-257 melanoma 15.5%
active: DU-145 prostate -31.7% | MDA-MB-231 breast -20.8% | RXF 393 renal -70% | SF-295 CNS -76.6% | SF-539 CNS -74.9% | M14 melanoma -11.7%

COc1ccc(C(=O)/C=C/c2ccc(Cl)c(Cl)c2)cc1S(N)(=O)=O
active: RXF 393 renal -69.2% | SF-295 CNS 7.4% | SF-539 CNS -86.5% | UACC-257 melanoma 1.95% | M14 melanoma -70.9%
inactive: DU-145 prostate 25.2% | MALME-3M melanoma 28% | MDA-MB-231 breast 20.7% | SF-268 CNS 24.6%

COc1ccc(NC(=O)Cn2c(/C=C/c3cccc([N+](=O)[O-])c3)nc3ccccc3c2=O)cc1
inactive: DU-145 prostate 93.9% | MALME-3M melanoma 77% | MDA-MB-231 breast 15.8% | SF-268 CNS 71.6% | SF-295 CNS 79.2% | UACC-257 melanoma 98.8% | M14 melanoma 76.7%
active: RXF 393 renal -6.3% | SF-539 CNS 7.2%

N#Cc1c(NCc2ccccc2)n[nH]c1Nc1ccccc1
inactive: DU-145 prostate 92.7% | MALME-3M melanoma 21.9% | MDA-MB-231 breast 66.3% | RXF 393 renal 60.7% | SF-268 CNS 54.8% | SF-295 CNS 49.5% | SF-539 CNS 75.9% | UACC-257 melanoma 50.9% | M14 melanoma 41.1%

O=C(NNc1nc2cc(F)ccc2n2c(CN3CC4CNCC4C3)ccc12)c1ccncn1 (stereo not given)
inactive: DU-145 prostate 42.1% | MALME-3M melanoma 22.5% | MDA-MB-231 breast 27.5% | RXF 393 renal 64.1% | SF-268 CNS 28.3% | UACC-257 melanoma 12.1%
active: SF-295 CNS 2.58% | SF-539 CNS -10.3% | M14 melanoma -15.6%

CC(=O)N1CCN(Cc2ccc3c(NNC(=O)c4cnccn4)nc4cc(F)ccc4n23)CC1
active: SF-539 CNS 6.02% | M14 melanoma -31.4%
inactive: DU-145 prostate 39.4% | MALME-3M melanoma 30.4% | MDA-MB-231 breast 36.5% | RXF 393 renal 54.2% | SF-268 CNS 28.7% | SF-295 CNS 10.7% | UACC-257 melanoma 13.3%

O=C(Nc1ccc(C(F)(F)F)cc1)Nc1ccc2oc(=O)ccc2c1
inactive: DU-145 prostate 27.9% | MDA-MB-231 breast 14.6% | RXF 393 renal 56.5% | SF-268 CNS 50.9% | SF-539 CNS 32.2% | M14 melanoma 16.3%
active: MALME-3M melanoma -1.86% | SF-295 CNS -7.66% | UACC-257 melanoma 0.986%

COc1ccc(C(=O)/C=C/c2ccc3ccccc3c2)cc1S(N)(=O)=O
active: DU-145 prostate -9.03% | MDA-MB-231 breast 6.01% | RXF 393 renal -60.2% | SF-295 CNS -80.5% | SF-539 CNS -87.9% | UACC-257 melanoma -48.4% | M14 melanoma -78.5%
inactive: MALME-3M melanoma 18.1% | SF-268 CNS 12.8%

NS(=O)(=O)c1ccc(-n2cc(-c3cccc(NC(=O)c4cc(Cl)cc(Cl)c4)c3)nn2)cc1
inactive: DU-145 prostate 74.6% | MALME-3M melanoma 77.6% | MDA-MB-231 breast 54.1% | RXF 393 renal 87.9% | SF-268 CNS 43.1% | SF-295 CNS 75.6% | SF-539 CNS 70.1% | UACC-257 melanoma 83.2% | M14 melanoma 52.4%

CN1CCN(Cc2ccc(C(=O)Nc3cccc(C#Cc4cccc5[nH]nc(N)c45)c3)cc2C(F)(F)F)CC1
active: DU-145 prostate -68% | MALME-3M melanoma -82.6% | MDA-MB-231 breast -90.8% | RXF 393 renal -93.6% | SF-268 CNS -59% | SF-295 CNS -93.4% | SF-539 CNS -97.5% | UACC-257 melanoma -94.7% | M14 melanoma -95.6%

COc1ccc(C(=O)/C=C/c2cccc(Cl)c2)cc1S(N)(=O)=O
inactive: MALME-3M melanoma 27.6%
active: DU-145 prostate -40.6% | MDA-MB-231 breast -4.13% | RXF 393 renal -65.8% | SF-268 CNS 7.86% | SF-295 CNS -88.8% | SF-539 CNS -80.6% | UACC-257 melanoma -29.6% | M14 melanoma -10.5%

COc1ccc(-c2nnc3ccc(N/N=C/c4ccc(C)cc4)nn23)cc1
inactive: DU-145 prostate 39.1% | MALME-3M melanoma 91.3% | MDA-MB-231 breast 65.4% | RXF 393 renal 62.2% | SF-268 CNS 59.1% | SF-295 CNS 56.9% | SF-539 CNS 61.3% | UACC-257 melanoma 106% | M14 melanoma 83.5%

NS(=O)(=O)c1ccc(-n2cc(-c3cccc(NC(=O)c4ccc(Cl)c(C(F)(F)F)c4)c3)nn2)cc1
inactive: DU-145 prostate 18.3% | MALME-3M melanoma 39.9% | SF-268 CNS 29.4% | UACC-257 melanoma 39.1% | M14 melanoma 16.2%
active: MDA-MB-231 breast -5.26% | SF-295 CNS 7.53% | SF-539 CNS -38.8%

COc1ccc(C2=NN(c3ccccc3)C(c3ccc(OCc4ccccc4)c(OC)c3)C2)cc1OC (stereo not given)
inactive: DU-145 prostate 113% | MALME-3M melanoma 99.1% | MDA-MB-231 breast 101% | RXF 393 renal 86.2% | SF-268 CNS 90% | SF-295 CNS 91.3% | SF-539 CNS 98.7% | UACC-257 melanoma 90.9% | M14 melanoma 91.2%

C[C@H]1CN(C(=O)c2ccc3c(NNC(=O)c4ccncn4)nc4cc(F)c(F)cc4n23)CCN1
inactive: DU-145 prostate 41.3% | MALME-3M melanoma 33.6% | MDA-MB-231 breast 45.7% | RXF 393 renal 52.9% | SF-268 CNS 27.4% | SF-295 CNS 12.4% | UACC-257 melanoma 22.3%
active: SF-539 CNS 8.55% | M14 melanoma -24.8%

CN1CCN(c2ccc3c(c2)nc(NNC(=O)c2ncccn2)c2cccn23)CC1
inactive: UACC-257 melanoma 17.8%
active: DU-145 prostate 1.57% | MALME-3M melanoma -41.8% | MDA-MB-231 breast -45.8% | RXF 393 renal -53.6% | SF-268 CNS -15.7% | SF-295 CNS -90% | SF-539 CNS -83% | M14 melanoma -53.5%

COc1cc(OC)cc(-c2cc3ccc(N(C)C)cc3c(=O)[nH]2)c1
inactive: DU-145 prostate 21.5% | MALME-3M melanoma 59.3% | MDA-MB-231 breast 33.1% | RXF 393 renal 80.5% | SF-268 CNS 36.3% | SF-295 CNS 16.2% | UACC-257 melanoma 75.7% | M14 melanoma 10.7%
active: SF-539 CNS -1.21%

O=C1C(=Nc2ccc(F)c(Cl)c2)c2cccc3cccc1c23
inactive: DU-145 prostate 80.3% | MALME-3M melanoma 49.8% | MDA-MB-231 breast 59.6% | RXF 393 renal 107% | SF-268 CNS 68.6% | SF-295 CNS 47.3% | SF-539 CNS 26.8% | UACC-257 melanoma 49% | M14 melanoma 63.2%

CN1CCN(c2ccc3c(c2)nc(NNC(=O)c2cnccn2)c2cccn23)CC1
inactive: SF-268 CNS 10.6%
active: DU-145 prostate -9.7% | MALME-3M melanoma -24.5% | MDA-MB-231 breast -35.1% | RXF 393 renal -65.1% | SF-295 CNS -81.3% | SF-539 CNS -41.3% | UACC-257 melanoma -48.6% | M14 melanoma -78.1%

O=C1Nc2ccc([N+](=O)[O-])cc2C1=Nc1ccccc1
inactive: DU-145 prostate 114% | MALME-3M melanoma 100% | MDA-MB-231 breast 95.3% | RXF 393 renal 143% | SF-268 CNS 98.9% | SF-295 CNS 90.7% | SF-539 CNS 91.8% | UACC-257 melanoma 134% | M14 melanoma 104%

Cc1cnc(C(=O)NNc2nc3cc(F)ccc3n3c(C(=O)N4CC5CC(C4)N5)ccc23)cn1
active: SF-539 CNS 8.21% | M14 melanoma -22.8%
inactive: DU-145 prostate 48.8% | MALME-3M melanoma 43% | MDA-MB-231 breast 43.7% | RXF 393 renal 60.4% | SF-268 CNS 33.9% | SF-295 CNS 11% | UACC-257 melanoma 25.5%

COc1cc(OC)cc(C(=O)Nc2cccc(-c3cn(-c4ccc(S(N)(=O)=O)cc4)nn3)c2)c1
inactive: DU-145 prostate 97.2% | MALME-3M melanoma 79.9% | MDA-MB-231 breast 67.5% | RXF 393 renal 57.5% | SF-268 CNS 50.3% | SF-295 CNS 63% | SF-539 CNS 60.3% | UACC-257 melanoma 101% | M14 melanoma 91.3%

NS(=O)(=O)c1ccc(-n2cc(-c3cccc(NC(=O)c4cc(N5CCOCC5)cc(C(F)(F)F)c4)c3)nn2)cc1
inactive: DU-145 prostate 83% | MALME-3M melanoma 54.1% | MDA-MB-231 breast 37.4% | SF-268 CNS 41.1% | SF-295 CNS 54% | SF-539 CNS 19.3% | UACC-257 melanoma 66.3% | M14 melanoma 78.8%
